Experimental data taken from PubChem BioAssay (EPA / NIEHS).
Activity calls are given as the source filed them. The calls were made as follows: active = hit-call score of the fitted dose curve at least 0.9, where 1 is the maximum; inactive = score below 0.9.

Columns and labels:
[1] = ATG_CRE_CIS: Attagene CIS-FACTORIAL HepG2 Assay for human cAMP Responsive Element (CRE) binding protein 3 (AID 2282926); conditions: HepG2 CRE cis-reporter, Attagene multiplexed mRNA; actives raise or lower the signal
Procedure, shortened: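 We dosed HepG2 cells bearing multiple cis-promoter reporter units for 24 h and measured reporter mRNA by RT-PCR with capillary electrophoresis detection. Bidirectional concentration-response fitting used DMSO as negative control.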

[2] = target: CCAAT/enhancer-binding protein beta (Homo sapiens) (UniProt P17676); assay: ATG_C_EBP_CIS: Attagene CIS-FACTORIAL HepG2 Assay for human CCAAT/Enhancer Binding Protein (C/EBP) beta (AID 2282927); conditions: HepG2 Attagene cis-factorial transcription factor reporter; actives raise or lower the signal
Sequence of CCAAT/enhancer-binding protein beta (Homo sapiens) (P17676 whole entry, looked up): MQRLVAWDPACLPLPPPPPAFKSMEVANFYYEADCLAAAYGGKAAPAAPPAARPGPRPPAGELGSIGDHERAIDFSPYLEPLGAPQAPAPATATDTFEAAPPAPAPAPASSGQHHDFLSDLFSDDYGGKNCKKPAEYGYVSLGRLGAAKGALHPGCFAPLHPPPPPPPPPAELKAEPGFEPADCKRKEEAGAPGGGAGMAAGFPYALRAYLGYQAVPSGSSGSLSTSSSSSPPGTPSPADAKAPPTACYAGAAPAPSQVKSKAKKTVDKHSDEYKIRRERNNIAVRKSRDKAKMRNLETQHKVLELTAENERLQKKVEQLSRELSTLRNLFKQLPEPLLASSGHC
Procedure, shortened: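 HepG2 transiently transfected with multiplexed reporter units under cis-regulatory promoters reporting endogenous C/EBPb activity. After 24 h exposure, reporter mRNA assayed by RT-PCR, fluorescent labelling, HpaI digestion and capillary electrophoresis; bidirectional fitting versus DMSO.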

[3] = ATG_CMV_CIS: Attagene CIS-FACTORIAL HepG2 Assay for human CMV (Internal Marker) (AID 2282928); conditions: HepG2 CMV promoter reporter, transcription factor profiling; actives raise or lower the signal;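 also: endpoint acts as a background internal control marker rather than a target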
Procedure, shortened: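 Cell system: HepG2, transiently transfected multiple reporter units under cis promoters. Exposure: 24 h. Detection: RT-PCR, FAM labeling, HpaI digestion, capillary electrophoresis. Analysis: bidirectional, DMSO baseline.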

[4] = ATG_DR4_LXR_CIS: Attagene CIS-FACTORIAL HepG2 Assay for human Liver X Receptor (LXR), DR4 submotif (AID 2282929); conditions: HepG2 Attagene DR4 cis-reporter, mRNA transcription; actives raise or lower the signal
Procedure, shortened: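 The endpoint is DR4-element-driven reporter transcripts after 24 h chemical exposure of transfected HepG2 cells. These were measured via RT-PCR and capillary electrophoresis, and gain or loss of signal was fitted relative to DMSO controls.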

[5] = target: Aryl hydrocarbon receptor (Homo sapiens) (UniProt P35869); assay: ATG_Ahr_CIS: Attagene CIS-FACTORIAL HepG2 Assay for human Aryl Hydrocarbon Receptor (Ahr) (AID 2282930); conditions: HepG2 AhR cis-factorial reporter transcription; actives raise or lower the signal
Sequence of Aryl hydrocarbon receptor (Homo sapiens) (P35869 whole entry, looked up): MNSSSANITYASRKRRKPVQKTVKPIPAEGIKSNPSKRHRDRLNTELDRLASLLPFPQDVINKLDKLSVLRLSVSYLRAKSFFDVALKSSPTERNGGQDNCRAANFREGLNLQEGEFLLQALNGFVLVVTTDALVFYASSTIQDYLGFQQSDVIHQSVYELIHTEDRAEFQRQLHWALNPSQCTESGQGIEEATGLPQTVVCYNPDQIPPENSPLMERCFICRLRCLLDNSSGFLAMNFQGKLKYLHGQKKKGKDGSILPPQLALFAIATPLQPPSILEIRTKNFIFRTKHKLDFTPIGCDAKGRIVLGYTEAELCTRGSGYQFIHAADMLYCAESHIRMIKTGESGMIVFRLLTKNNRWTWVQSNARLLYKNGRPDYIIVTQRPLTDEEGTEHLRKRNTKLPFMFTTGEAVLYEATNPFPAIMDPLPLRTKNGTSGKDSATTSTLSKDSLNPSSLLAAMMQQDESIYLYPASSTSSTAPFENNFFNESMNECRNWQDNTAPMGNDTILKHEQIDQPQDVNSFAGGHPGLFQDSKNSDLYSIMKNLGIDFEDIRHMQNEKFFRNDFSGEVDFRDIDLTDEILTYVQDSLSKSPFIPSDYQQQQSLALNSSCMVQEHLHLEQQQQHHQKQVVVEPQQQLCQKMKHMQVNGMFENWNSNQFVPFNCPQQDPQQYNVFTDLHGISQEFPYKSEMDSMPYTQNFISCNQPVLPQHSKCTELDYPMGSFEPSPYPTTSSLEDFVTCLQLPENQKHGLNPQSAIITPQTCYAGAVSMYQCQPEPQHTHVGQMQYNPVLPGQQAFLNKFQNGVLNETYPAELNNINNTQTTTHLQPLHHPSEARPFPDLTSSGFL
Procedure, shortened: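 HepG2 cells transiently transfected with cis-element-driven multiplexed reporter units; endogenous AhR activity read as reporter mRNA 24 h after dosing, via RT-PCR, 6-FAM labelling, HpaI digestion and capillary electrophoresis. Bidirectional fit relative to DMSO.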

[6] = ATG_AP_1_CIS: Attagene CIS-FACTORIAL HepG2 Assay for human Activator Protein 1 (AP-1) (AID 2282931); conditions: HepG2 Attagene cis-factorial AP-1 reporter mRNA; actives raise or lower the signal
Procedure, shortened: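 Readout is reporter transcript level from endogenous transcription factor activity, quantified by RT-PCR with fluorescent primer extension and capillary electrophoresis. Transiently transfected HepG2 cells, 24 h exposure. Curves fitted both directions versus DMSO.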

[7] = ATG_AP_2_CIS: Attagene CIS-FACTORIAL HepG2 Assay for human Activator Protein 2 (AP-2) (AID 2282932); conditions: HepG2 AP-2 cis-reporter, Attagene transcription factor profiling; actives raise or lower the signal
Procedure, shortened: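 HepG2 cells transiently transfected with cis-element reporter units and exposed for 24 h. Reporter mRNA measured by RT-PCR, FAM labelling, HpaI digestion and capillary electrophoresis. Changes in either direction fitted relative to DMSO.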

[8] = ATG_BRE_CIS: Attagene CIS-FACTORIAL HepG2 Assay for human Bone Morphogenetic Protein (BMP) Response Element (BRE) (AID 2282933); conditions: HepG2 BMP response element reporter, Attagene transcription factor profiling; actives raise or lower the signal
Procedure, shortened: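 Fluorescence-labelled reporter cDNA fragments, separated by capillary electrophoresis, gave the signal for this component of a 52-readout multiplex. HepG2 cells were transfected, exposed to chemicals for 24 h, and compared with DMSO using bidirectional fitting.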

[9] = target: Retinoic acid receptor alpha (Homo sapiens) (UniProt P10276); assay: ATG_DR5_RAR_CIS: Attagene CIS-FACTORIAL HepG2 Assay for human Retinoic Acid Receptor Alpha (RARE), DR5 submotif (AID 2282934); conditions: HepG2 Attagene cis-factorial RARE DR5 reporter, mRNA; actives raise or lower the signal;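 as to AC50: reporter responds to endogenous RAR alpha beta and gamma in HepG2 not RARA alone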
Sequence of Retinoic acid receptor alpha (Homo sapiens) (P10276 whole entry, looked up): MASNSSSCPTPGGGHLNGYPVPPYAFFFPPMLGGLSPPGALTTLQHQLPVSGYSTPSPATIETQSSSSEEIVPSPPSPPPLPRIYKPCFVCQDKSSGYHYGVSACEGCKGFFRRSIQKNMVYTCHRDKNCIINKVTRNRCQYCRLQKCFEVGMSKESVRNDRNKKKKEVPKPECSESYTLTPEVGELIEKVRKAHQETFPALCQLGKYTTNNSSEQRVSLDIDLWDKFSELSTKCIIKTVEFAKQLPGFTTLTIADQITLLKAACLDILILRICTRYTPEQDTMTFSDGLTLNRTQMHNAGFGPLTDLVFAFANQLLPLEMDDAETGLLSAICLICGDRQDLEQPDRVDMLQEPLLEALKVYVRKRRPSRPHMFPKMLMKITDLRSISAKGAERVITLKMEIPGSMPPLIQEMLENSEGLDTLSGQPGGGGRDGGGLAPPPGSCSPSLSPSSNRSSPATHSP
Procedure, shortened: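 HepG2 cells transiently transfected with multiplexed reporter units; DR5 cis-element drives reporter through endogenous transcription factors. After 24 h dosing, reporter mRNA quantified by RT-PCR, fluorescent labeling, HpaI digestion and capillary electrophoresis; bidirectional fitting versus DMSO.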

[10] = target: Transcription factor E2F1 (Homo sapiens) (UniProt Q01094); assay: ATG_E2F_CIS: Attagene CIS-FACTORIAL HepG2 Assay for human E2F Transcription Factor 1 (AID 2282935); conditions: HepG2 Attagene cis-reporter, E2F reporter RNA transcripts; actives raise or lower the signal
Sequence of Transcription factor E2F1 (Homo sapiens) (Q01094 whole entry, looked up): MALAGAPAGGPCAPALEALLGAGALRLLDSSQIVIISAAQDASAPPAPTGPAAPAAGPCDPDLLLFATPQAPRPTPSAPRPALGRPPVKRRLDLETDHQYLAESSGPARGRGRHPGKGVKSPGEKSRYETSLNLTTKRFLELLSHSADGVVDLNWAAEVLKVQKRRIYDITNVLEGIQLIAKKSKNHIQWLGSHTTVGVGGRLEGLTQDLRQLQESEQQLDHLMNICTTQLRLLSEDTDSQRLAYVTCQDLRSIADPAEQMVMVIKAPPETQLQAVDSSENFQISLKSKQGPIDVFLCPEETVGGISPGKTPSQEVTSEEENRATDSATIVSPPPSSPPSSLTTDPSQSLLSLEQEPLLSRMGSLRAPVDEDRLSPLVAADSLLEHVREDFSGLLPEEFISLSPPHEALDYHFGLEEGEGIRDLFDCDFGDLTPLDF
Procedure, shortened: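 Endogenous E2F1 activity read through cis-promoter reporter units transfected into HepG2. After 24 h compound treatment, reporter mRNA measured by RT-PCR, HpaI digestion and capillary electrophoresis. Bidirectional fit versus DMSO.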

[11] = ATG_E_Box_CIS: Attagene CIS-FACTORIAL HepG2 Assay for human Enhancer Box (E-box) (AID 2282936); conditions: HepG2 E-box cis-reporter transcription, actives raise or lower the signal
Procedure, shortened: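 HepG2 cells transiently transfected with multiplexed cis-element reporter units, dosed 24 h; reporter mRNA quantified by RT-PCR, 6-FAM labelling, HpaI digestion and capillary electrophoresis. E-box (USF1) signal fitted bidirectionally vs DMSO.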

[12] = ATG_M_61_CIS: Attagene CIS-FACTORIAL HepG2 Assay for M61 Transcription Factor (Internal Marker) (AID 2282937); conditions: HepG2 Attagene CIS-FACTORIAL M61 internal marker reporter; actives raise or lower the signal
Procedure, shortened: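 Readout is reporter mRNA by RT-PCR, fluorescent primer extension and capillary electrophoresis, with gain or loss fitted relative to DMSO. Transfected HepG2 cells carrying endogenous-TF-driven cis reporters were exposed to chemicals for 24 hours.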

[13] = ATG_EGR_CIS: Attagene CIS-FACTORIAL HepG2 Assay for human Early Growth Response 1 (EGR1) (AID 2282938); conditions: HepG2 Attagene CIS-FACTORIAL EGR reporter mRNA; actives raise or lower the signal
Procedure, shortened: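 After 24 h compound exposure, RNA from reporter-transfected HepG2 cells was reverse-transcribed, PCR-amplified, fluorescently labelled and resolved by capillary electrophoresis. EGR1 reporter transcript changes, up or down, were fitted against DMSO, reflecting endogenous transcription-factor activity.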

[14] = ATG_M_19_CIS: Attagene CIS-FACTORIAL HepG2 Assay for M19 Transcription Factor (Internal Marker) (AID 2282939); conditions: HepG2 Attagene CIS-FACTORIAL M19 internal marker reporter; actives raise or lower the signal
Procedure, shortened: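 HepG2, MRTU transient transfection, 24 h dosing. Total RNA → RT-PCR → 6-FAM primer extension → HpaI digest → CE fluorescence. Bidirectional curve fit, DMSO negative control.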

[15] = ATG_Ets_CIS: Attagene CIS-FACTORIAL HepG2 Assay for human Erythroblast Transformation Specific (ETS) (AID 2282941); conditions: HepG2 ETS cis-reporter transcription, actives raise or lower the signal
Procedure, shortened: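 After transient cis-reporter transfection, HepG2 cells receive test chemical for 24 h. Reporter mRNA levels, measured by RT-PCR and capillary electrophoresis fluorescence, are analysed bidirectionally relative to the DMSO baseline.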

[16] = target: Hepatocyte nuclear factor 3-beta (Homo sapiens) (UniProt Q9Y261); assay: ATG_FoxA2_CIS: Attagene CIS-FACTORIAL HepG2 Assay for human Forkhead box A2 (FOXA2) (AID 2282942); conditions: HepG2 cis-reporter transcription factor activity, 24 h; actives raise or lower the signal
Sequence of Hepatocyte nuclear factor 3-beta (Homo sapiens) (Q9Y261 whole entry, looked up): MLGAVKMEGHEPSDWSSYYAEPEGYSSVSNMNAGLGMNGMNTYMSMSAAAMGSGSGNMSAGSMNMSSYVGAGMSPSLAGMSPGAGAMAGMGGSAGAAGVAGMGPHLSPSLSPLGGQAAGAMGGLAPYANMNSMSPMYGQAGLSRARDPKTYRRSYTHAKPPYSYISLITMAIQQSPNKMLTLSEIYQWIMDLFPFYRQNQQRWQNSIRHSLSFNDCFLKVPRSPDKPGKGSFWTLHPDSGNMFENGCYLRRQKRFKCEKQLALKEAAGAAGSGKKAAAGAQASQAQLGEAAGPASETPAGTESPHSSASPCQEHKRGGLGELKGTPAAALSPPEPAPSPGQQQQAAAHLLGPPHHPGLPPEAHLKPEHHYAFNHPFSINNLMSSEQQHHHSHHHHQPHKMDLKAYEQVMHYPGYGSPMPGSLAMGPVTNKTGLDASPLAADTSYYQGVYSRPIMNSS
Procedure, shortened: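 Endogenous transcription factor activity is captured via cis-element-driven reporter transcripts in transfected HepG2. Total RNA taken at 24 h post-dosing; labelled RT-PCR products resolved by capillary electrophoresis. Gain or loss fitted versus DMSO.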

[17] = ATG_FoxO_CIS: Attagene CIS-FACTORIAL HepG2 Assay for human Forkhead box O (FoxO) (AID 2282943); conditions: HepG2 Attagene cis-reporter, FoxO element, mRNA; actives raise or lower the signal
Procedure, shortened: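 HepG2 cells transiently transfected with cis-element-driven reporter units report endogenous FoxO activity. After 24 h chemical exposure, reporter mRNA quantified by RT-PCR, fluorescent labeling, HpaI digestion and capillary electrophoresis; bidirectional fit versus DMSO.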

[18] = ATG_GATA_CIS: Attagene CIS-FACTORIAL HepG2 Assay for human GATA Binding Protein (AID 2282944); conditions: HepG2 GATA cis-element reporter, Attagene multiplex mRNA; actives raise or lower the signal
Procedure, shortened: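 Cells: HepG2, transiently transfected with cis-regulated reporter transcription units. Exposure: 24 h. Detection: RT-PCR plus capillary electrophoresis of FAM-labeled fragments. Analysis: bidirectional, DMSO as baseline.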

[19] = ATG_GLI_CIS: Attagene CIS-FACTORIAL HepG2 Assay for human Zinc Finger Protein GLI1 (AID 2282945); conditions: HepG2, Attagene cis-factorial reporter mRNA, GLI element; actives raise or lower the signal
Procedure, shortened: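 Transiently transfected HepG2 cells report endogenous transcription factor activity via cis-element-driven reporter units. After 24 h compound exposure, reporter mRNA was measured by RT-PCR with capillary electrophoresis; bidirectional fitting against DMSO baseline.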

[20] = ATG_ERE_CIS: Attagene CIS-FACTORIAL HepG2 Assay for Estrogen Response Element (ERE) (AID 2282940); conditions: HepG2 ERE cis-reporter, Attagene RNA transcript; actives raise or lower the signal
Procedure, shortened: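 After a 24 h chemical treatment, RNA from reporter-transfected HepG2 cells is reverse-transcribed, PCR-amplified and fluorescently labelled. Fragments separated by capillary electrophoresis give reporter signal; DMSO serves as negative control.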

Measured: AC50

NCC1CCCC(CN)C1 (stereo not drawn)
not listed: [20]
inactive: all other assays above

C=CC(=C)CCCC(C)(C)OC(C)=O
not listed: [18] | [20]
inactive: all other assays above

C1CCOC1
not listed: [18] | [20]
inactive: all other assays above

COC(C)(C)CC(C)=O
not listed: [18] | [20]
inactive: all other assays above

CN1C(=O)c2ccccc2C1=O
not listed: [18] | [20]
inactive: all other assays above

C=Cc1ccncc1
active: [2] 26.2 µM | [3] 100 µM | [9] 27 µM | [11] 46.1 µM | [13] 37.1 µM | [15] 57.3 µM | [17] 43.4 µM | [18] 22.7 µM
not listed: [20]
inactive: all other assays above

C[C@@H]1CCN(C(=O)[C@H](CCCN=C(N)N)NS(=O)(=O)c2cccc3c2NC[C@H](C)C3)[C@@H](C(=O)O)C1
not listed: [12] | [18]
inactive: all other assays above
